This note sets out measurements from PubChem BioAssay (Tox21).

Experiment [1] in a line: qHTS assay for small molecule agonists of the p53 signaling pathway (AID 651631; calls by dose curve; note: nearly all actives have a fitted effect of over 15% in size; note: potency is the fitted concentration of half-maximal effect). In short, it runs like this: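 p53RE-bla HCT-116 cells; compounds 16 h, 37 °C; LiveBLAzer B/G FRET substrate 2 h RT; fluorescence intensity read-out, qHTS format.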
The nature of experiment [2]: qHTS assay for small molecules that induce genotoxicity in human embryonic kidney cells expressing luciferase-tagged ATAD5 (AID 651632). Note: nearly all actives have a fitted effect of over 15% in size. Note: potency is the fitted concentration of half-maximal effect. In short, it runs like this:
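HEK293T cells carrying a luciferase reporter tagged to ATAD5 were exposed to compound or DMSO vehicle for 16 hr at 37C, 5% CO2. Amplite was added, and after 30 min at room temperature luciferase activity was read as a marker of ATAD5 induction.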
For orientation: qHTS replaces the single test concentration by a dilution series.

The nature of experiment [3]: qHTS assay for small molecule agonists of the p53 signaling pathway - cell viability (AID 651633; calls by dose curve; note: nearly all actives have a fitted effect of over 30% in size; note: potency is the fitted concentration of half-maximal effect). The procedure, abridged:
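Viability counter-read: CellTiter-Glo luminescence (30 min, room temperature) in the same p53RE-bla plates. These plates had been exposed to compounds for 16 h at 37 C.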

Experiment [4] can be described thus: qHTS assay for small molecules that induce genotoxicity in human embryonic kidney cells expressing luciferase-tagged ATAD5 - cell viability (AID 651634; calls by dose curve; note: nearly all actives have a fitted effect of over 25% in size; note: potency is the fitted concentration of half-maximal effect). In short, it runs like this:
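HEK293T cells expressing luciferase-tagged ATAD5 were exposed to compound or DMSO for 15.5 hr at 37C, 5% CO2. Viability was then read as live-cell protease activity by CellTiter-Fluor fluorescence after 30 min at 37C.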

Experiment [5] can be described thus: qHTS assay to test for compound auto fluorescence at 590 nm (red) in HepG2 cells (AID 720674). The procedure, abridged: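 We screened compounds on adherent HepG2 cells, incubating them for an hour at 37 C in 5% CO2 before reading emission at 590 nm under 540 nm excitation; values reflect equivalence to Rose Bengal sodium fluorescence.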
Experiment [6] can be described thus: qHTS assay to test for compound auto fluorescence at 535 nm (green) in HepG2 cells (AID 720675).
Experiment [7] can be described thus: qHTS assay to test for compound auto fluorescence at 460 nm (blue) in HEK293 cells (AID 720678). The procedure, abridged:
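Auto fluorescence in the blue band was quantified as triamterene equivalency. HEK293 cells were seeded at 2,000/well, dosed after a 4-5 hr attachment, and kept overnight at 37C before the 405/460 nm reading.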

Experiment [8] can be described thus: qHTS assay to test for compound auto fluorescence at 590 nm (red) in HEK293 cells (AID 720679). In short, it runs like this:
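Autofluorescence equivalency to Rose Bengal sodium, 540/590nm, in HEK293 cells exposed overnight to 23 nL compound per well.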

Experiment [9] is described as follows: qHTS assay to test for compound auto fluorescence at 535 nm (green) in HEK293 cells (AID 720680).
Experiment [10] in a line: qHTS assay to test for compound auto fluorescence at 460 nm (blue) in HEK293 cell free culture (AID 720681). The procedure, abridged: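 Blue fluorescence (Ex 405/Em 460 nm, triamterene-equivalent) was read immediately after pin transfer of compound or DMSO into medium (DMEM, 10% FBS) without cells.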
The nature of experiment [11]: qHTS assay to test for compound auto fluorescence at 535 nm (green) in HEK293 cell free culture (AID 720682). The procedure, abridged: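 Cell-free medium (DMEM, 10% FBS) receives compound or DMSO by pintool. Plate read directly at Ex 485/Em 535 nm. Signal converted to fluorescein equivalency.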
A short description of experiment [12]: qHTS assay to test for compound auto fluorescence at 590 nm (red) in HEK293 cell free culture (AID 720683). In short, it runs like this:
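Red-channel autofluorescence of compounds in culture medium (DMEM, 10% FBS), no cells, measured at 540/590 nm. Rose Bengal sodium is the reference fluorophore for equivalence.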

A short description of experiment [13]: qHTS assay to test for compound auto fluorescence at 590 nm (red) in HepG2 cell free culture (AID 720684). The procedure, abridged:
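Steps: dispense MEM/10% FBS medium, no cells; pin compound or DMSO vehicle; read red channel, Ex/Em 540/590 nm. Output given as Rose Bengal sodium equivalents.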

A short description of experiment [14]: qHTS assay to test for compound auto fluorescence at 460 nm (blue) in HepG2 cell free culture (AID 720685). In short, it runs like this:
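Compound (23 nL) or DMSO pinned into cell-free MEM with 10% FBS; blue fluorescence read at 405/460 nm excitation/emission, expressed as auto-fluorescence equivalency to triamterene.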

The nature of experiment [15]: qHTS assay to test for compound auto fluorescence at 535 nm (green) in HepG2 cell free culture (AID 720686).
The nature of experiment [16]: qHTS assay for small molecule disruptors of the mitochondrial membrane potential - cell viability (AID 720634; calls by dose curve; note: nearly all actives have a fitted effect of over 20% in size; note: potency is the fitted concentration of half-maximal effect). The procedure, abridged:
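HepG2 cells seeded overnight at 37 C, then exposed to compound or DMSO for 1 hr at 37 C, 5% CO2. m-MPI dye added, then CellTiter-Glo for 30 min at room temperature; viability read as ATP luminescence.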

The nature of experiment [17]: qHTS assay for small molecule disruptors of the mitochondrial membrane potential (AID 720635). Note: potency is the fitted concentration of half-maximal effect. In short, it runs like this:
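Mitochondrial membrane potential tracked with Mito-MPS dye, red aggregates (ex 540/em 590 nm) against green monomers (ex 490/em 535 nm). Compound treatment 1 hr at 37C, dye 30 min in HepG2.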

Experiment [18] deals with Glucocorticoid receptor (Homo sapiens) (UniProt P04150). Put plainly: qHTS assay to identify small molecule agonists of the glucocorticoid receptor (GR) signaling pathway (AID 720691; active = well fitted activation curve with a large enough effect in the signal ratio in the repeat runs, not every such curve was filed as active; the % refers to the signal ratio). The procedure, abridged: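 GR-bla HeLa cells (beta-lactamase reporter under glucocorticoid response element) were plated 4 h at 37 C/5% CO2, given compounds in DMSO, and incubated 18 h at 37 C. LiveBLAzer B/G FRET substrate was added for 2 h at room temperature, then fluorescence intensity read.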
Glucocorticoid receptor (Homo sapiens), sequence (P04150 whole entry, looked up): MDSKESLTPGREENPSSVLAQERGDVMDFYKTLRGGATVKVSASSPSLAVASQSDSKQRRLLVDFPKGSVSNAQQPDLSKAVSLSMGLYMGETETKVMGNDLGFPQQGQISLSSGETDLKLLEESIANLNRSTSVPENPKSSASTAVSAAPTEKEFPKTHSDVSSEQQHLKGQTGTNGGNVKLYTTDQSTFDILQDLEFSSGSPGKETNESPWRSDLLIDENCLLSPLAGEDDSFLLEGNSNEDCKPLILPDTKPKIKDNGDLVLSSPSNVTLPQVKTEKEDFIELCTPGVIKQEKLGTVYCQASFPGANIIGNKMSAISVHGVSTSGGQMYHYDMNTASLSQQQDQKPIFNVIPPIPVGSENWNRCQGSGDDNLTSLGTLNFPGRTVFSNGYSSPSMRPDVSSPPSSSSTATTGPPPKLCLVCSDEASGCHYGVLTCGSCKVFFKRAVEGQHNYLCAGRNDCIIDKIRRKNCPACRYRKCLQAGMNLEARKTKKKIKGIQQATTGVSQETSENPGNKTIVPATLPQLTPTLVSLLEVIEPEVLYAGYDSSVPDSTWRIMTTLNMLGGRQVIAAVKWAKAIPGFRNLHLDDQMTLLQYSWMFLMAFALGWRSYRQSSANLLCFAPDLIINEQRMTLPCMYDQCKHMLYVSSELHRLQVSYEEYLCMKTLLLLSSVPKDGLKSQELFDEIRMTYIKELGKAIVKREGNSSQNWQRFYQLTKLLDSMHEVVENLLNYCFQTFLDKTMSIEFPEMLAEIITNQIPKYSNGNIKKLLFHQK

Experiment [19] has the same target. The experiment in a line: qHTS assay to identify small molecule antagonists of the glucocorticoid receptor (GR) signaling pathway (AID 720692; active = well fitted inhibition curve with a large enough effect in the signal ratio in the repeat runs, not every such curve was filed as active; the % refers to the signal ratio). The procedure, abridged:
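GR-bla HeLa cells (beta-lactamase reporter under glucocorticoid response element) were pre-plated 4 h at 37 C, treated with compounds plus 5 nM dexamethasone (final) for 18 h, then read by LiveBLAzer B/G FRET fluorescence after 2 h.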

The nature of experiment [20]: qHTS assay to test for compound auto fluorescence at 460 nm (blue) in HepG2 cells (AID 720687). The procedure, abridged:
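Blue-channel autofluorescence (Ex/Em 405/460 nm, triamterene-equivalent) was measured after 1 hr compound exposure at 37 C, 5% CO2. Cells were HepG2, plated overnight at 37 C in MEM plus 10% FBS.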

Values joined by “and” are separate entries in the source; they are usually repeats but may differ in a detail not shown here. Equal values may be shown once. Results filed as inconclusive are left out. Where a structure was tested more than once in an assay, its records may differ in their call. Active and inactive are the calls of the source. Unless noted, calls come from the whole dose curve; as a rule, active = well fitted curve in the direction sought with a large enough effect in the repeat runs; inconclusive = weak or mixed curves; inactive = no such curve, though single readings can be large; an effect the other way counts as inactive or inconclusive.

Consider `CCCCOCCOCCOCCO`, for which the Potency entry in [1], in experiment [2], in [3], in experiment [4], in experiment [5] and in [6] was “inactive” throughout. The Potency result in [8], in experiment [9], in experiment [11], in experiment [12], in [13] and in experiment [15] was “inactive” throughout. In addition, the compound was classed as inactive in [7], in experiment [10] and in [14].
Take `COC(=O)CCC(=O)OC`: the Potency entry in experiment [1], in experiment [2], in experiment [3], in experiment [4], in experiment [16] and in experiment [17] was “inactive” each time. In addition, the Potency entry in experiment [5], in experiment [6], in experiment [8], in experiment [9], in experiment [11] and in experiment [12] was “inactive” throughout. For the same compound, the Potency result in experiment [13], in experiment [15], in experiment [18] and in experiment [19] was “inactive” each time. Moreover, the call in experiment [7], in experiment [10] and in experiment [14] was inactive.
Turning to `Cc1c(C(N)=O)cc([N+](=O)[O-])cc1[N+](=O)[O-]`, the Potency result in [1], in experiment [2], in experiment [3], in [4], in experiment [16] and in [17] was “inactive” throughout. The Potency result in [5], in [6], in experiment [8], in experiment [9], in experiment [11] and in experiment [12] was “inactive” each time. For the same compound, the Potency entry in experiment [13], in [15], in experiment [18] and in experiment [19] was “inactive” each time. Besides, the outcome in [10] and in experiment [14] was inactive.
For the compound `Nc1ccc(Cl)cc1Cl`, the Potency entry in experiment [1], in [2], in [3], in [4], in experiment [16] and in experiment [17] was “inactive” throughout. Also, the Potency entry in [5], in experiment [6], in experiment [8], in experiment [9], in experiment [11] and in experiment [12] was “inactive” throughout. Moreover, the Potency result in [13], in experiment [15], in experiment [18] and in experiment [19] was “inactive” throughout. Further, the compound was classed as inactive in experiment [10] and in experiment [14].
`CC(C)Oc1ccc2c(=O)c(-c3ccccc3)coc2c1`: the Potency result in [1], in experiment [3], in [4], in [16], in experiment [5] and in experiment [6] was “inactive” each time. Besides, the Potency result in experiment [8], in experiment [9], in [12], in experiment [13], in [15] and in experiment [18] was “inactive” in each case. Further, in experiment [2], the Potency was 1.19 µM (active) and 2.66 µM (active). Besides, the outcome in experiment [7], in experiment [10], in experiment [14] and in experiment [20] was inactive.
For `Cc1ncc[nH]1`, the Potency entry in experiment [1], in experiment [2], in experiment [3], in experiment [4], in experiment [16] and in experiment [17] was “inactive” each time. The Potency entry in [5], in experiment [6], in [8], in experiment [9], in experiment [12] and in [13] was “inactive” each time. Also, the Potency entry in experiment [15], in experiment [18] and in experiment [19] was “inactive” each time. The call in experiment [7], in experiment [10], in [14] and in experiment [20] was inactive.
For the compound `CC(=O)Oc1ccccc1C(=O)Nc1ncc([N+](=O)[O-])s1`, the Potency in [1] was 5.96 µM (active); in experiment [2], 1.33 µM (active); in [3], 9.44 µM (active) and inactive; in [4] it was 18.8 µM (active) and 22.1 µM (active); in [16], 0.556 µM (active); in [17], 1.5 µM (active) and 351 nM (active). Besides, the Potency entry in [5], in [6], in experiment [8], in [9], in experiment [11] and in experiment [12] was “inactive” each time. For the same compound, the Potency result in [13] and in [15] was “inactive” each time. The compound was called inactive in [7], in [10], in [14] and in [20].
Regarding `CN(C)CCC=C1c2ccccc2CCc2ccccc21`, in experiment [1], the Potency was 61.1 µM (active). Also, the Potency result in experiment [2], in experiment [3], in experiment [4], in [16], in experiment [5] and in [6] was “inactive” throughout. For the same compound, the Potency entry in experiment [8], in [9], in experiment [11], in [12], in experiment [13] and in experiment [15] was “inactive” in each case. Further, the Potency entry in experiment [18] was “inactive”. Further, the result in [7], in [10], in [14] and in experiment [20] was inactive.
As for `O=C1c2cccc(O)c2C(=O)c2c(O)cccc21`, the Potency was 19.5 µM (active) in experiment [1]; 2.37 µM (active) and 3.1 µM (active) in [17]. Also, the Potency result in [2], in experiment [3], in experiment [4], in [16], in experiment [5] and in experiment [6] was “inactive” each time. Further, the Potency result in experiment [8], in experiment [9], in experiment [12], in experiment [13] and in [15] was “inactive” in each case. In addition, the compound was classed as inactive in [7], in [10], in experiment [14] and in experiment [20].
Turning to `O=C(c1ccccc1)c1ccc(O)cc1O`, the Potency entry in [1], in experiment [2], in [3], in experiment [4], in [5] and in experiment [6] was “inactive” throughout. Further, the Potency result in [8], in [9], in experiment [11], in experiment [12], in experiment [13] and in [15] was “inactive” throughout. Besides, the Potency result in [18] and in experiment [19] was “inactive” in each case. For the same compound, the Potency in [17] was 27.8 µM (active) and 61.1 µM (active). Further, the call in experiment [10], in experiment [14] and in [20] was inactive.
`CC(CCC(=O)O)(c1ccc(O)cc1)c1ccc(O)cc1`: the Potency result in [1], in [2], in experiment [3], in [4], in experiment [16] and in experiment [17] was “inactive” in each case. For the same compound, the Potency entry in experiment [5], in [6], in [8], in experiment [9], in [11] and in experiment [12] was “inactive” each time. The Potency entry in [13], in experiment [15], in experiment [18] and in [19] was “inactive” each time. Moreover, the compound was classed as inactive in [7], in experiment [10], in experiment [14] and in experiment [20].
With `O=C=Nc1ccc(Cc2ccc(N=C=O)cc2)cc1`, the Potency result in [1], in [2], in [3], in experiment [4], in experiment [16] and in experiment [17] was “inactive” each time. Moreover, the Potency result in experiment [5], in experiment [6], in experiment [8], in experiment [9], in [11] and in experiment [12] was “inactive” in each case. The Potency result in [13], in [15], in experiment [18] and in experiment [19] was “inactive” in each case. Moreover, the result in experiment [10], in experiment [14] and in experiment [20] was inactive.
